# In paper PMC5540273 (PLoS ONE, 2017):
# Tested on: T1, OSR1
# T1 construct: gene OXSR1
# Details: concentration: 1 μM, replicates: in singlicate; n = 1
# 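Also: KINOMEscan kinase panel screen.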
row,Compound,%Inh [%]
1,Cl.c1ccc(-c2ccc3c(Nc4ccc5[nH]ccc5c4)ccnc3c2)nc1 [GW440138],4
2,O=C(Nc1ccccc1F)NC1CCN(c2ccnc(Nc3ccc(F)cc3)n2)CC1 [GSK1379800],0
3,Cc1cccc(NC(=O)Nc2ccc(Oc3ncnc4ccn(C)c34)cc2)c1,0
4,COc1cccc(C2=C(Nc3ccc(Cl)c(C(=O)O)c3)C(=O)NC2=O)c1 [SB-390769],100
5,COc1cccc(-c2ccc3c(NC(=O)C4CC4)n[nH]c3n2)c1 [SB-710903],13
6,CN1CCN(CCCNc2nccc(-c3c(-c4ccc(F)cc4)nn4cc(C(F)(F)F)ccc34)n2)CC1 [GW621581],6
7,COCCOCCOc1cc2ncc3c4ccc(C#N)cc4[nH]c3c2cc1OC,0
8,O=C(Nc1cccc(-c2nn3ncccc3c2-c2ccnc(Nc3ccccc3)n2)c1)c1c(F)cccc1F [GSK198271],16
9,c1ccc(-c2n[nH]cc2Nc2ccnc3ccccc23)nc1 [GW694077],7
10,COC(=O)Nc1nc2ccc(Oc3ccc(NC(=O)Nc4cc(C(F)(F)F)ccc4F)cc3)cc2n1C.Cl [GW692089],0
11,Cn1cc(-c2ccc3c(c2)CCN3C(=O)Cc2cccc(Cl)c2)c2c(N)ncnc21 [GSK2606590],16
12,CC(C)(C)c1ccc2nccc(Nc3cccc(O)c3)c2c1 [GW856795],0
13,COc1cc(Nc2nccc(N3CCC(NC(=O)Nc4cccc(C(C)=O)c4)C3)n2)cc(OC)c1OC (stereo not drawn) [GSK1379753],6
14,O=C(Nc1n[nH]c2nc(-c3ccc(O)cc3)ccc12)C1CC1 [SB-710363],0
15,c1ccc(-c2cnc3nccnn23)cc1 [AH20685],0
16,CN(C)Cc1ccc(-c2ccc3c(Nc4ccc(Oc5ccccn5)cc4)ccnc3c2)o1 [GW567148],15
17,NCCCC(NC(=O)c1cc(Br)c(-c2ccnc3[nH]ccc23)s1)c1ccccc1.O=C(O)C(F)(F)F.O=C(O)C(F)(F)F (stereo not drawn) [GSK1287544],57

row,Compound,%Inh [%]
1,CCS(=O)(=O)c1ccc(OC)c(Nc2nccc(-c3c(-c4cccc(NC(=O)c5c(F)cccc5F)c4)nn4ncccc34)n2)c1 [GSK326180],9
2,CCn1c(-c2nonc2N)nc2c(C#CC(C)(C)O)ncc(OCCCCN)c21.O=C(O)C(F)(F)F.O=C(O)C(F)(F)F [GSK507274],40
3,Cl.Cl.NCC(NC(=O)c1cc(-c2ccccc2)c(-c2ccnc3[nH]ccc23)s1)c1ccccc1 (stereo not drawn) [GSK1321561],15
4,Clc1ccc(-c2nn3ncccc3c2-c2ccnc(Nc3ccc4c(c3)OCCO4)n2)cc1 [GW829116],0
5,Cc1ccc(C)c(NC(=O)NC2CCN(c3ccnc(Nc4ccc(F)cc4)n3)C2)c1 (stereo not drawn) [GSK1379720],0
6,CN1CCN(Cc2cccc(-c3ccc4c(Nc5ccc(Oc6ccccc6)cc5)ccnc4c3)c2)CC1 [GW578342],4
7,O=C(O)C(F)(F)F.O=C(O)C(F)(F)F.O=c1[nH]ccc2nc(N[C@@H]3CCCNC3)nc(Nc3ccc(S(=O)(=O)N4CCOCC4)cc3)c12 [GSK2177277],92.1
8,COc1cc(Nc2nccc(-c3c(-c4cccc(NC(=O)c5c(F)cccc5F)c4)nn4ncccc34)n2)cc(OC)c1OC [GSK327238],19
9,O=C(NC1CCN(c2ccnc(Nc3ccc(F)cc3)n2)C1)c1cc2ccccc2s1 (stereo not drawn) [GSK1379716],11
10,Cl.c1ccc(-c2ccc3c(Nc4ccc5[nH]ncc5c4)ccnc3c2)nc1 [GW440137],5
11,COc1cc(Nc2ncc3c(C)nc(-c4cc5ccccc5[nH]4)n3n2)cc(OC)c1OC [GW869516],0
12,CCCCc1nn2ncccc2c1-c1ccnc(Nc2ccc(N3CCN(C)CC3)cc2)n1 [GW684941],12
13,C[C@@H](Oc1cc(-n2cnc3cc(-c4ccnc(NCCS(C)(=O)=O)c4)ccc32)sc1C(N)=O)c1ccccc1Cl [GSK907232],20
14,O=C(Nc1cccc(-c2nn3ccccc3c2-c2ccnc(Nc3cccc(F)c3)n2)c1)c1c(F)ccc(F)c1Cl [GSK357952],2
15,CCc1ccc(-c2ccc3c(c2)-c2c(cnn2C)S(=O)(=O)N3C)cc1,0
16,O=C(Nc1cccc(-c2nn3ccccc3c2-c2ccnc(Nc3cccc(C(F)(F)F)c3)n2)c1)c1c(F)cccc1F [GSK292658],19
